This is an account of results in PubChem BioAssay.

By inhibition is commonly meant the change of the read-out against control, counted positive when it falls.

A number with no mark means an inactive call. The source made the active and inactive calls.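 The calls were made as follows: active = inhibition above the hit cutoff set in the earlier primary screen (cut at about 27% in these data); inactive = the rest.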

Sequence of Protein phosphatase methylesterase 1 (Homo sapiens) (Q9Y570 whole entry, looked up): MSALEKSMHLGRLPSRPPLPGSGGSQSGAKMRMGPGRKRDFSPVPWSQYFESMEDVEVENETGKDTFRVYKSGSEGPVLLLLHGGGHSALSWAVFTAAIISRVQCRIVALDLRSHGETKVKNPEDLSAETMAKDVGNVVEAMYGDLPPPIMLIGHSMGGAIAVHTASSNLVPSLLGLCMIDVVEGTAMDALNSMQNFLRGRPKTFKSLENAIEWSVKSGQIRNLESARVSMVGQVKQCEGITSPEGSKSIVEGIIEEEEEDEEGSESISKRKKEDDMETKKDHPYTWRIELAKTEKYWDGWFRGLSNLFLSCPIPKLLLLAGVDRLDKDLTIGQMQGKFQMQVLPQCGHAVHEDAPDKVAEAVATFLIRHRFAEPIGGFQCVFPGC

This assay addresses Protein phosphatase methylesterase 1 (Homo sapiens) (UniProt Q9Y570). Briefly: human PME-1 methylesterase inhibition confirmation – biochemical, fluorescence polarization, FP-Rh probe, triplicate (AID 2171).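 Also: 0% = enzyme with DMSO and 100% = wells lacking PME-1.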 The conditions noted are these: recombinant PME-1, FP-Rh probe fluorescence polarization; at 5.9 µM; active compounds read high. For orientation: Polarisation of emitted light reports the rotation of a fluorescent probe.
Take `COc1ccc(-c2c/c(=N\c3nc(-c4ccccc4)c(C)s3)c3ccccc3o2)cc1O`: the inhibition is 20.8%.

On to `O=C(N/N=C/c1c[nH]c2ccccc12)c1ccc([N+](=O)[O-])cc1Cl`, for which the inhibition is 20.6%. Consider `N#CC1=C(N)C(C#N)(C#N)C(c2cccnc2)C2CC(c3ccccc3)CC=C12` (stereo not given), for which the inhibition is 83.5% (active). On to `Cn1c2ccccc2c2cc(/C=N/NC(=O)c3ccc(N)cc3)ccc21`, for which the inhibition was 19.7%. As to `Cc1cc(O)c(NC(=S)NC(=O)c2ccc(-c3ccc(Cl)cc3)o2)cc1C`, the inhibition was 42.2% (active). On to `CCOc1ccc(NC(=S)NNc2ccnc3cc(Cl)ccc23)cc1`, for which the inhibition is 28.3% (active). For the compound `Cn1c(O)c(/C=N/NC(=O)c2cc3ccccc3cc2O)c2ccccc21`, the inhibition is 58.7% (active). To `COc1cc(/C=N/NC(=O)c2ccc3c(c2)OCCO3)c(Br)c(Br)c1O` belongs 43% (active); to `COc1ccc(C(=O)c2sc3nc(-c4ccccc4)ccc3c2N)cc1`, 11.8%. As to `O=C(N/N=C/c1ccc(O)c(O)c1)c1ccc(CSc2cccc3cccnc23)cc1`, the inhibition was -3.59%. With `COc1ccc(O)c(/C=N/Nc2nc(C)cc(-c3ccccc3)n2)c1` the figure was 39% (active); with `Cc1cc(SCC(=O)N/N=C/c2ccc(O)c(O)c2O)c(C)cc1Br`, -9.75%; with `O=C(Nc1cccc(-c2csc(Nc3ccc(Cl)cc3)n2)c1)c1cc([N+](=O)[O-])cc(C(F)(F)F)c1`, -16.1%.

As for `O=[N+]([O-])c1ccc(N/N=C/c2cccc(O)c2O)cc1`, the inhibition is 23.3%. To `O=C(O)CSc1cc(NS(=O)(=O)c2ccc(Br)cc2)c2ccccc2c1O` belongs 3.78%; to `c1ccc2c(c1)OCCc1c-2[nH]c2ccccc12`, 21.9%; to `Cc1ccc(N=Nc2c(N)n(-c3ccccc3)[nH]c2=O)cc1`, 33.1% (active). Regarding `Cc1cc(O)ccc1N=Cc1c(C(F)(F)F)[nH][nH]c1=O`, the inhibition is 12.2%. With `Cc1cccc2cc(C#N)c(SCC#N)nc12`, the inhibition was 3.95%. For the compound `COc1ccc(NC(=O)Nc2cccc([N+](=O)[O-])c2)cc1Cl`, the inhibition is 2.05%.

Turning to `Oc1ccc(-c2cnc(-c3ccc(O)cc3)nc2)cc1`, the inhibition is 16.1%. For the compound `CCNc1c2c3c(cccc3n(C)c1=O)C(=O)c1ccccc1-2`, the inhibition is 80.2% (active). With `C=CCn1c(NS(=O)(=O)c2ccccc2)c(S(=O)(=O)c2ccc(C)cc2)c2nc3ccccc3nc21` the figure was 8.89%; with `CC(C)N(C(=O)Nc1ccc2nsnc2c1)C(C)C`, 20.8%.

As for `Oc1cccc(NC(=S)N=Nc2c(O)[nH]c3ccc(Br)cc23)c1`, the inhibition was 42% (active). With `Cc1ccc(S(=O)(=O)N2CCOCC2)cc1NC(=O)COC(=O)c1ccccc1OCc1c(C)noc1C` the figure was 16.8%; with `CCc1cccc(CC)c1NC(=O)COc1ccccc1C(=O)c1cc(C#N)c(=O)n(C2CCCCC2)c1`, 35.9% (active); with `CCn1c(CSc2nnc(-c3ccncc3)n2CCOC)nc2cc(C(=O)O)ccc21`, 51.1% (active). For `CN(C)S(=O)(=O)c1ccc(-c2csc(N/N=C/c3ccc(O)cc3)n2)cc1`, the inhibition was 25%. For `CCc1ccc(NC(=O)Nc2cccs2)cc1`, the inhibition was 17.9%.

On to `COc1ccc(C)cc1NC(=O)NNC(=O)c1cc2ccccc2cc1O`, for which the inhibition is 16.4%. For `CS(=O)(=O)N1N=C(c2ccccc2)CC1c1ccc2c(c1)OCO2` (stereo not given), the inhibition is -54.8%. With `CC#CCN1c2ccccc2[C@]23C[C@@H](C(=O)OC)N(C(=O)c4cc(C)oc4C)C2=NC(C(=O)OC)=C(C(=O)OC)[C@H]13`, the inhibition was 29.6% (active). To `Oc1ccc(/C=N/Nc2ccnc3cc(Cl)ccc23)c(O)c1O` belongs 51.8% (active); to `CCCCN(CC)CCCNC(=O)c1cn(CC)c2ccc(S(=O)(=O)N3CCc4ccccc4C3)cc2c1=O`, 59.1% (active). To `Cc1ccc(O)c(C(=O)c2cc(C#N)c(=O)n(-c3nccs3)c2)c1` belongs -1.15%; to `Cc1ccc2[nH]c3c(N4CCc5ccccc5C4)ncnc3c2c1`, 30.5% (active). On to `Cc1[nH]n(-c2ccccc2)c(=O)c1N=Nc1c(O)cc(S(=O)(=O)N(C)C)c2ccccc12`, for which the inhibition is 74.3% (active).

On to `CCCCN(CC)CCCNC(=O)c1cn(C)c2ccc(S(=O)(=O)N(C)C3CCCCC3)cc2c1=O`, for which the inhibition is 14.5%. To `O=C(N/N=C/c1sc(N2CCOCC2)nc1-c1ccccc1)c1ccccc1O` belongs 51.2% (active).
